Results reported in PubChem BioAssay (NCI).
This is part of a sample that, as a whole, favours compounds with a hit. Of some 83,000 tested, about 20% had one in any assay.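 Compound tested at a single concentration for 48 hours in 96-well plates; a percent growth value below 10 was scored as active.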 Values without a mark were called inactive. The source made the active and inactive calls.

tested on: CAKI-1 renal; test: NCI-60 one-dose screen, 48 h (100 = growth as untreated, 0 = no growth, -100 = all killed); settings: 10 µM unless noted
Experimental: Growth inhibition of the CAKI-1 human tumor cell line is measured as a screen for anti-cancer activity. Cells are grown in 96 well plates and exposed to the test compound for 48 hours. Compounds are tested at a single concentration, which is 10^-5 M for most compounds. The reported endpoint is percent growth (GI% or GIPRCNT), where numbers from 0 - 100% represent growth inhibition, and numbers from -100% - 0 represent cell death. For example, a value of 40 represents 60% growth inhibition. A value of 0 means no net growth occurred over the course of the experiment. A value of -40 indicates 40% of cells at the beginning of the experiment died by the end of the experiment. A value of -100 means all cells are dead at the end of the experiment.
NCI-60 Human Tumor Cell Lines Screen was performed using the standard one-dose NCI protocol, which is described in more detail at https://dtp.cancer.gov/discovery_development/nci-60/default.htm.
Compounds with GIPRCNT values below 10 were considered active. Activity score was based on GIPRCNT using the following formula: […]
Score is 0 for GIPRCNT values of 100 or above, 50 for GIPRCNT values of 0, and 100 for GIPRCNT values of -100.

Going from `COc1ccc(-n2c(SCc3cc(OC)c(OC)c(OC)c3)nc3ccc(C)cc3c2=O)c(OC)c1` to `COc1cc(C2CC(=O)Nc3c2ccc2ccccc32)cc(Br)c1OC` (stereo not given), the growth rises from 13.4% to 27.1%.

First: Cc1nc2cc(Nc3nc(Nc4ccc(F)cc4)nc(-c4ccc(Cl)cc4)n3)ccc2n1Cc1ccccc1
Second: Cc1nc2cc(Nc3nc(Cl)nc(Nc4ccc(F)cc4)n3)ccc2n1Cc1ccccc1
The growth of the first is higher: 90.4% for the first, 87.7% for the second.

Compared with `O=C1CC2c3cc(-c4cc5ccccc5o4)ccc3CCN2C(=O)N1c1ccccc1` (stereo not given), `COc1ccc(-c2c3c(N)c4c(nc3nc3c2c(C)nn3-c2ccccc2)CCCC4)cc1` is higher in growth: 80.8% for the first, 83.9% for the second.

Going from `CCN1CCN(C(=S)SCC(=O)Nc2nc3ccc(OC)cc3s2)CC1` to `COc1ccc(Nc2nc(NCCNc3ccnc4cc(Cl)ccc34)nc(N3CCOCC3)n2)cc1`, the growth falls from 81.8% to 80.2%.

First: COc1ccc(/C=C(\C#N)c2cc3ccccc3n2C)cc1
Second: Cc1c(NCC(=O)Nc2nc3ccccc3[nH]2)c(=O)n(-c2ccccc2)n1C
The growth of the first is lower: 33.5% for the first, 97.9% for the second.

Compared with `O=C(N/N=C/c1ccc(OC(F)F)c(OC2CCCC2)c1)c1cnn2c1NC(c1ccccc1)C2` (stereo not given), `COc1ccc(/C=C/C(=O)N2CCC(O)CC2)cc1OC1CCCC1` is higher in growth: 62.6% for the first, 93.1% for the second.

First: O=c1oc2ccccc2cc1-c1csc(N=Nc2c(O)[nH]c3ccc(Cl)cc23)n1
Second: Oc1ccc(Cl)cc1CNc1nc2ccccc2[nH]1
The growth of the first is higher: 94.9% for the first, 64% for the second.

First: COc1cccc(C2CC(=O)Nc3cc4c(cc32)OCO4)c1OC (stereo not given)
Second: CCCCC1COc2cccc3c(SCC(=O)N(C)c4cccc5ccccc45)cc[n+]1c23 (stereo not given)
The growth of the first is lower: 78.4% for the first, 98.7% for the second.

Going from `NC(=O)c1nc2c([nH]c1=O)CCCC2` to `O=c1nc(NO)[nH]c(=O)n1Cc1ccccc1`, the growth rises from 93% to 93.1%.

Compared with `FC(F)(F)c1cc(CNc2nc(Cl)ncc2Br)cc(C(F)(F)F)c1`, `O=C(O)c1ccccc1Oc1cc(-c2ccco2)nc(OCCBr)n1` is higher in growth: 76.5% for the first, 90.7% for the second.

First: O=C(CCc1nnc2sc(-c3ccccc3)nn12)c1nc2ccccc2[nH]1
Second: CSc1nnc(-c2sc3nnc(-c4ccccc4)c(-c4ccccc4)c3c2O)o1
The growth of the first is higher: 103% for the first, 43.5% for the second.

First: O=C1c2c(c3c4cc(Br)ccc4[nH]c3c3ccc4ccccc4c23)C(=O)N1O
Second: Nc1cccc2c(=S)c3ccccc3[nH]c12
The growth of the first is lower: 69.6% for the first, 77.1% for the second.

Going from `CCOC(=O)C(CC(c1ccccc1)N1CCCCC1)[N+](=O)[O-]` (stereo not given) to `Cc1nc2cc(Nc3nc(N4CCCCC4)nc(N4CCOCC4)n3)ccc2n1Cc1ccccc1`, the growth falls from 103% to 63.3%.

Going from `CC(C)NCC(O)COc1ccc(CCOCC2CC2)cc1` (stereo not given) to `C=C(C)CCCC(C)CC#N` (stereo not given), the growth falls from 99.3% to 98.5%.

First: c1ccc(-c2nc(N3CCOCC3)c3c4c(sc3n2)CCCCCC4)nc1
Second: Cc1nc2ccc(Cl)cc2n1C
The growth of the first is lower: 35.3% for the first, 101% for the second.

In the case of `Cc1ccc2nc(NC(=O)CSC(=S)N3CCN(Cc4ccccc4)CC3)sc2c1`, the growth is reported as -20.8% (active).
For `CC(C)(C)[Si](C)(C)OC1[C@@H](CNC(=O)NC(=O)CCl)O[C@@H](n2cnc3c(N)ncnc32)[C@H]1O[Si](C)(C)C(C)(C)C` (stereo not given in full), the growth was -64.8% (active).
In the case of `COc1cccc(C2C3=C(COC3=O)N(CCO)c3cc4c(cc32)CCC4)c1` (stereo not given), the growth is reported as 4.92% (active).
In the case of `COC(=O)c1c2c(c(C)[n+]([O-])c1C)C(=O)C=C(NCc1ccc(F)c(Cl)c1)C2=O`, the growth is reported as -16.1% (active).
For `COc1cc(CNCCN2C(=O)c3ccc4c5c(ccc(c35)C2=O)C(=O)N(CCNCc2cc(OC)c(OC)c(OC)c2)C4=O)cc(OC)c1OC`, the growth was -70% (active).
In the case of `O=C(NCc1cccnc1)c1ccc([N+](=O)[O-])o1`, the growth is reported as -3.61% (active).
With `COc1cc2nc(N3CCC[C@H](NC4=CC(=O)c5ccccc5C4=O)C3)nc(N)c2cc1OC` the growth was -56.6% (active).
In the case of `CCCCCCCCCCCC(=O)[O][Sn]([CH2]CCC)([CH2]CCC)[CH2]CCC`, the growth is reported as -97.8% (active).
In the case of `COC(=O)c1c2c(c(C)[n+]([O-])c1C)C(=O)C=C(NCc1ccc(Cl)cc1)C2=O`, the growth is reported as -3.15% (active).

`Cc1c(C(=O)Nc2nc(-c3ccccc3)cs2)nnn1-c1cccc2ccccc12` gave a growth of 35.8% [50 µM].
